The source made the active and inactive calls.

This is an account of results in PubChem BioAssay.

Experiment [1] can be described thus: small molecules captured by biotinylated probe aFSTL3 – biochemical, small-molecule microarray, fluorescence 635/667, stem cell growth factor project, primary screen (AID 1064).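 Further: measures binding of the biotinylated anti-FSTL3 antibody to printed compounds.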 To be noted: higher = more signal.
Experiment [2] can be described thus: binders from COS7 lysate, DM2A8 probe, primary screen, torsin A project, cell lysate, small-molecule microarray, fluorescence 635/667 (AID 1065). To be noted: higher = more signal, COS7 lysate expressing mutant human TOR1A.
Experiment [3] is described as follows: small molecules captured by biotinylated probe aFGF2 – biochemical, small-molecule microarray, fluorescence 635/667, stem cell growth factor project, primary screen (AID 1067).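 Further: measures binding of biotinylated aFGF2 protein to printed compounds on slides; z-score merges feature fluorescence and signal-to-noise across triplicate slides.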 Particulars: higher = more signal.
A short description of experiment [4]: small molecules captured by biotinylated probe aFGF10 – biochemical, small-molecule microarray, fluorescence 635/667, stem cell growth factor project, primary screen (AID 1071).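 Further: score merges 667 nm spot intensity and signal to noise from triplicate slides.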 To be noted: higher = more signal.
The target in experiment [5] is Neurogenic locus notch homolog protein 2 (Homo sapiens) (UniProt Q04721). In words: small molecules binding Notch2 protein – biochemical, small-molecule microarray, 635 nm fluorescence, stem cell growth factors, primary screen (AID 1073). Particulars: higher = more signal.
Experiment [6] has as its target Pro-neuregulin-1, membrane-bound isoform (Homo sapiens) (UniProt Q02297). Nature of the experiment: small molecules binding neuregulin-1 protein – biochemical, small-molecule microarray, fluorescence 635/667, psychiatric disease protein project, primary screen (AID 1075).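 Further: score combines 667 nm spot fluorescence with signal to noise.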 Particulars: NRG1 binding, 635 nm fluorescence, higher = more signal.
For experiment [7], the system named is Neuregulin-1 EGF-like domain. Nature of the experiment: small molecules binding NRG1 EGF domain – biochemical, small-molecule microarray, 635 nm fluorescence, primary screen (AID 1081).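 Further: binding of the protein to compounds printed on small-molecule microarray slides.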 Particulars: higher = more signal.
The nature of experiment [8]: FRG1 expression reporter modulators in myotubes – cell-based, C2C12 myotubes, firefly/Renilla luciferase, luminescence, FRG1 inhibition for FSHD, primary screen (AID 1084). To be noted: FRG1 promoter luciferase, higher = more signal, called active from +8 up or from −8 down.
The nature of experiment [9]: small molecules captured by biotinylated probe aFST – biochemical, small-molecule microarray, fluorescence 635/667, stem cell growth factor project, primary screen (AID 1086).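 Further: score merges 667 nm fluorescence with signal-to-noise of each printed compound spot.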 To be noted: higher = more signal.
Experiment [10] is described as follows: binders of probe aHhip on microarray, primary screen, stem cell growth factor project, biochemical, small-molecule microarray, fluorescence 635/667 (AID 1087).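 Further: score merges spot fluorescence at 667nm with spot signal to noise ratio.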 To be noted: higher = more signal.
In experiment [11] the test system is PRMT1 (protein arginine N-methyltransferase 1). In words: small molecules binding arginine methyltransferase PRMT1 – biochemical, small-molecule microarray, 635 nm fluorescence, primary screen (AID 1088).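 Further: binding of Prmt1 protein to compounds spotted on small-molecule microarray slides.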 To be noted: higher = more signal.
Experiment [12] is described as follows: growth effects on S. cerevisiae YJM789 – YJM789 clinical isolate, OD600, 24 h, basal, primary screen (AID 1089).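 Further: growth of clinical yeast isolate S. cerevisiae YJM 789 seeded 1000 cells per well; test concentration not given here.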 Particulars: higher = more signal, called active from +8 up or from −8 down.
Experiment [13] in a line: S. pombe growth modifiers, basal conditions – strain 972, OD600, 24 h, no modulator, primary screen (AID 1090).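 Further: basal condition with compound alone and no growth modifier present; test concentration not given here.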 To be noted: S. pombe 972 growth, higher = more signal, called active from +8 up or from −8 down.
Experiment [14] in a line: budding yeast growth modifiers under rapamycin – strain BY4716, OD600, 96 h, primary screen (AID 1091). Further: test concentration not given here. Particulars: S. cerevisiae BY4716 + rapamycin, higher = more signal, called active from +8 up or from −8 down.
The target in experiment [15] is Torsin-1A-interacting protein 2 (Homo sapiens) (UniProt Q8NFQ8). In words: small molecules binding lysate-expressed LULL1 – cell lysate, human LULL1 lysate, 635/667 nm fluorescence, primary screen (AID 1092).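 Further: probe is lysate of COS7 cells overexpressing human LULL1; score merges per-feature 667 nm fluorescence with signal-to-noise.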 Particulars: small-molecule microarray, hLULL1 lysate binding, 635 nm fluorescence; higher = more signal.
Experiment [16] is described as follows: optical density change of DRC41 E. coli – strain DRC41, OD650, 24 h, E. coli filamentation project, primary screen (AID 1093).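 Further: MC1000 strain lacking acrAB efflux and sulA so SOS filamentation is blocked; test concentration not given here.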 To be noted: E. coli DRC41 growth, higher = more signal, called active from +8 up or from −8 down.
Experiment [17] can be described thus: probe aLefty2 binding to arrayed compounds – biochemical, biotinylated probe, 635/667 nm fluorescence, primary screen (AID 1094).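 Further: score merges spot fluorescence near 667 nm with spot signal-to-noise ratio.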 To be noted: small-molecule microarray, higher = more signal.
In experiment [18] the test system is Noggin (protein binding on small-molecule microarray). In words: small molecules binding Noggin protein – biochemical, 635/667 nm fluorescence, primary screen (AID 1095).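 Further: score merges 667 nm feature fluorescence with signal to noise over triplicate slides.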 Particulars: 635 nm fluorescence, higher = more signal.
The target in experiment [19] is Neurogenic locus notch homolog protein 3 (Homo sapiens) (UniProt Q9UM47). In words: small molecules binding NOTCH3 protein – biochemical, 635/667 nm fluorescence, primary screen (AID 1096). To be noted: small-molecule microarray, 635 nm fluorescence, higher = more signal.
A short description of experiment [20]: probe aEGFR binding to arrayed compounds – biochemical, biotinylated probe, 635/667 nm fluorescence, primary screen (AID 1097).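 Further: probe is a biotinylated anti-EGFR antibody binding compounds printed on slides; score combines fluorescence near 667 nm and signal to noise of each spot.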 Particulars: small-molecule microarray, higher = more signal.

Chain of Pro-neuregulin-1, membrane-bound isoform (Homo sapiens) (Q02297 whole entry, looked up, the tested form may be a part, canonical isoform): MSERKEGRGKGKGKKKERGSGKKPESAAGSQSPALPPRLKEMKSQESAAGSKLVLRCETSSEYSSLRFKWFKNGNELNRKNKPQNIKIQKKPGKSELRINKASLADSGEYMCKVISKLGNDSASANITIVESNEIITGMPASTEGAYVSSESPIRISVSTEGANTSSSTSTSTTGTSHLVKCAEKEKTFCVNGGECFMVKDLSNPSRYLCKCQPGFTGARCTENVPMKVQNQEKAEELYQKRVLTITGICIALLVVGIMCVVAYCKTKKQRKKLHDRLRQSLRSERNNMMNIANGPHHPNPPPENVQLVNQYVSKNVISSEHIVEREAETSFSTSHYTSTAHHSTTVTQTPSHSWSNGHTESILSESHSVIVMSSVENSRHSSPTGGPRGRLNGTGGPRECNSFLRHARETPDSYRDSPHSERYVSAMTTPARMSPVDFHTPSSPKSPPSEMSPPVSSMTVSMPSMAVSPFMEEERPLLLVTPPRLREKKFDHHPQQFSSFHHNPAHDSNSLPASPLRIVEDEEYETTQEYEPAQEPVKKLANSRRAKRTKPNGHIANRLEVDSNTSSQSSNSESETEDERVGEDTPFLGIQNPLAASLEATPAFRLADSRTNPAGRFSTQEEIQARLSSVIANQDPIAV
Chain of Neurogenic locus notch homolog protein 2 (Homo sapiens) (Q04721 whole entry, looked up, canonical isoform): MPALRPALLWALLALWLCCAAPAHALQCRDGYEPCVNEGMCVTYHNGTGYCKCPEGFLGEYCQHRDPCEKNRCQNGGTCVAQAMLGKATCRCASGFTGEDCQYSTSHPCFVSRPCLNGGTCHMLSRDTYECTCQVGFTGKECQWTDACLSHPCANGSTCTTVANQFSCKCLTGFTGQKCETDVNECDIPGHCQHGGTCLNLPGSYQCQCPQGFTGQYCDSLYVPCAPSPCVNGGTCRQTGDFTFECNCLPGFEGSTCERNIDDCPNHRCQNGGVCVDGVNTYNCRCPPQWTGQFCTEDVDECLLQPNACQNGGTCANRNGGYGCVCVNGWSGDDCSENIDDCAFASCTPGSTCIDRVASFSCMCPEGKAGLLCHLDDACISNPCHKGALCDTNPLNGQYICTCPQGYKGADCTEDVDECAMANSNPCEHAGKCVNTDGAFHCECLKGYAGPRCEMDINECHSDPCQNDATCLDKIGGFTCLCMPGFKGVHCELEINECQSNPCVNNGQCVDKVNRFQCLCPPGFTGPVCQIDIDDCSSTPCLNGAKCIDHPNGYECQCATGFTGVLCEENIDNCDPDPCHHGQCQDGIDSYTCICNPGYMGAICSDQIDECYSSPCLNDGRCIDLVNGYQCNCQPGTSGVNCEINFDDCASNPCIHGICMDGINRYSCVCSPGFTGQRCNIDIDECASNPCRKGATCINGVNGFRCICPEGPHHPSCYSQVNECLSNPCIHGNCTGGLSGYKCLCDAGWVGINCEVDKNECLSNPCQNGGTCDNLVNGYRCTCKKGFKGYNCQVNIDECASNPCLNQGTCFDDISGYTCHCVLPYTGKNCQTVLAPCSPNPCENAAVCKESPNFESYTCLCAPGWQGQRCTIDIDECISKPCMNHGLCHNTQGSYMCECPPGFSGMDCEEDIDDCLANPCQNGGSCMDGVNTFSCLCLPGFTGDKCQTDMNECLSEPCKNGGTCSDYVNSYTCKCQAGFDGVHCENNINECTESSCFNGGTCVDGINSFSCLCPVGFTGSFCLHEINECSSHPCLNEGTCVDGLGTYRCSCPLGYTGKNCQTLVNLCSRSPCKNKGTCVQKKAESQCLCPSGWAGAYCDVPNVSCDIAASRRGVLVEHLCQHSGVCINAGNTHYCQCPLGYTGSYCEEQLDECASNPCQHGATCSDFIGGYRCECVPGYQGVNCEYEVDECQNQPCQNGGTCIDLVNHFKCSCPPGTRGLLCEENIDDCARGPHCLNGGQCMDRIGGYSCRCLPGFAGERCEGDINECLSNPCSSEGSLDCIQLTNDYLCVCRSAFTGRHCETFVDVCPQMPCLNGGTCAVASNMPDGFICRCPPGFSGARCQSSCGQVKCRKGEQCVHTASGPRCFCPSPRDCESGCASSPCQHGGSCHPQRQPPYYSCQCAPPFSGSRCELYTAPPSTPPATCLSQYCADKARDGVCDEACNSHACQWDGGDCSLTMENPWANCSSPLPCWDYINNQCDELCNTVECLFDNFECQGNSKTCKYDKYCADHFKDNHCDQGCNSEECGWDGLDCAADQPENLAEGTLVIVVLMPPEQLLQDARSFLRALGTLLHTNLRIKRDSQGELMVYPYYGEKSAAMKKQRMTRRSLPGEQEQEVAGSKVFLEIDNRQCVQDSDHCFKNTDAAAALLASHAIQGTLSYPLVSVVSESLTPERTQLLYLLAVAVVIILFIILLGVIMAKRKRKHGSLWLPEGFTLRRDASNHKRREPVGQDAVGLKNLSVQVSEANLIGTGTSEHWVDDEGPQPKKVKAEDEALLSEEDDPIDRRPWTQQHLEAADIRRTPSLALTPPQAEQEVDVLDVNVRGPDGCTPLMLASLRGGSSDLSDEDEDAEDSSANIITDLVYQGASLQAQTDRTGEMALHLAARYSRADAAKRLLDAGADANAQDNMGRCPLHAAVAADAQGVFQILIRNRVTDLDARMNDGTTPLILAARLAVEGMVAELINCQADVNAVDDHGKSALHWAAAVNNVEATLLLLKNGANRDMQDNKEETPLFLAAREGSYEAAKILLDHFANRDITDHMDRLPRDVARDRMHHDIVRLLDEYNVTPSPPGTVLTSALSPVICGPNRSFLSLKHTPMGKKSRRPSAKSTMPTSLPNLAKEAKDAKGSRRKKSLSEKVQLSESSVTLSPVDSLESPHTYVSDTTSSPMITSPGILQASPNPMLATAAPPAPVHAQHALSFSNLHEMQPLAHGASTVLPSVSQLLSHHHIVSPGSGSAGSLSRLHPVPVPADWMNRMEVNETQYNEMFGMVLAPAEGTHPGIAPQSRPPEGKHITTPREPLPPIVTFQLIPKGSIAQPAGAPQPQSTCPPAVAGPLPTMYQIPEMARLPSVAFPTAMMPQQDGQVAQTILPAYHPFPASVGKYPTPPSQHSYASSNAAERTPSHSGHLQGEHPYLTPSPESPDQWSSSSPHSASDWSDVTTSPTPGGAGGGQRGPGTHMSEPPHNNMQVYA
Chain of Torsin-1A-interacting protein 2 (Homo sapiens) (Q8NFQ8 whole entry, looked up): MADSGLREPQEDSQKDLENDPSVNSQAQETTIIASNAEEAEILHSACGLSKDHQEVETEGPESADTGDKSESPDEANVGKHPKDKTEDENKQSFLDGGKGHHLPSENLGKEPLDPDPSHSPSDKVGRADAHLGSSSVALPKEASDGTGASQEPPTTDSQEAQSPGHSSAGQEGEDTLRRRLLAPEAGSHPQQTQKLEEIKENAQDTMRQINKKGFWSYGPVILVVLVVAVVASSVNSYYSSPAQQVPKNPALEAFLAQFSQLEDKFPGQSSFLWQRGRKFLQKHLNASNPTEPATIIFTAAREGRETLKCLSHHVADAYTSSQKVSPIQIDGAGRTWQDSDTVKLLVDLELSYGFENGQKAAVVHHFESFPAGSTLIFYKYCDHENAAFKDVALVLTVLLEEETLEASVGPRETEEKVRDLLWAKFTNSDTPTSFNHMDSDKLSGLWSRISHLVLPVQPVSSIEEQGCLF

`CC(C)=CCN[C@H](CO)c1ccccc1`: the composite z-score is -0.122 in experiment [1]; -0.428 in experiment [2]; -0.0732 in experiment [3]; 0.897 in experiment [4]; 0.794 in [5]; -0.419 in experiment [6]. Further, the composite z-score in [7] was 0.249; in [9], -0.0489; in [10] it was 0.0129; in experiment [11] it was -0.198; in [15] it was 0.138; in [17] it was -0.236. Besides, the composite z-score is 0.346 in experiment [18], -0.0083 in experiment [19] and -0.203 in [20]. The z-score in experiment [8] was 1.07 (inactive); in experiment [12] it was -0.613 (inactive); in experiment [13], -4.99 (inactive); in experiment [14], -1.32 (inactive); in [16] it was -0.291 (inactive).
As to `COCCCNC(=O)[C@@]1(C)c2ccccc2C(=O)N(C(C)C)[C@H]1c1ccc(CO)cc1`, the composite z-score in experiment [1] is -0.427; in experiment [2], 0.512; in [3], -0.0996; in [4], -0.0442; in experiment [5], 0.552; in experiment [6] it was 0.302. For the same compound, the composite z-score in experiment [7] is 1.48; in experiment [9], 0.114; in [10], 0.0201; in [11] it was 1.53; in experiment [15], 1.6; in experiment [17] it was -0.136. Also, the figures for the composite z-score in [18], in experiment [19] and in experiment [20] were 0.571, 0.473 and 0.0004, respectively. Moreover, the z-score is 0.214 (inactive) in experiment [8]; 0.564 (inactive) in [12]; -0.162 (inactive) in [13]; 0.642 (inactive) in experiment [14]; -0.636 (inactive) in [16].
For `CN1C(=O)C2C=CC(C(O)c3ccc([N+](=O)[O-])cc3)N(N3CCCCC3)C2C1=O` (stereo not given), the composite z-score is 1.11 in experiment [1]; -0.306 in experiment [2]; 0.132 in experiment [3]; 0.695 in experiment [4]; 1.6 in experiment [5]; 1.3 in [6]. Moreover, the composite z-score in experiment [7] is 0.961; in [9] it was 1.36; in experiment [10], -0.365; in experiment [11] it was 0.957; in experiment [15] it was 2.69; in experiment [17], 0.347. Besides, the composite z-score is -0.245 in [18], 1.07 in experiment [19] and 0.161 in experiment [20]. In addition, the z-score in experiment [8] was 0.198 (inactive); in experiment [12] it was 0.462 (inactive); in [13], 0.647 (inactive); in [14], 0.19 (inactive); in experiment [16], -1.74 (inactive).
Regarding `C=CCC(OC(C)=O)[C@@H]1[C@@H](N(Cc2cccc3ccccc23)C(=O)c2ccc(-c3ccccc3)cc2)c2cc(OCCCO)ccc2N1C(=O)c1ccc2ccccc2c1` (stereo not given in full), the composite z-score in [1] was -0.484; in [2], 0.306; in experiment [3] it was -0.0647; in experiment [4], -0.0203; in experiment [5], 0.104; in [6], 0.148. Moreover, the composite z-score in experiment [7] was 0.0031; in [9], 0.131; in experiment [10], 0.0722; in [11], 0.833; in experiment [15], 1.76; in experiment [17] it was -0.0174. Also, the composite z-score is 0.251 in experiment [18], 0.643 in experiment [19] and -0.0578 in [20]. Besides, the z-score in [8] is -0.0039 (inactive); in experiment [12], -0.226 (inactive); in experiment [13], 0.435 (inactive); in experiment [14], 0.009 (inactive); in experiment [16], -0.601 (inactive).
`O=C1C[C@]2(c3ccc([N+](=O)[O-])cc3)C(=O)N(CC(F)(F)F)c3cc(CO)ccc3[C@H]2N1C1CCCCC1`: the composite z-score was 0.342 in experiment [1]; -0.819 in experiment [2]; -0.148 in experiment [3]; -0.91 in [4]; -0.488 in [5]; -0.722 in [6]. The composite z-score in experiment [7] is -1.5; in experiment [9], -0.167; in experiment [10] it was -0.226; in [11], 0.137; in experiment [15], -0.0451; in experiment [17], -0.216. In addition, the values for the composite z-score in experiment [18], in experiment [19] and in experiment [20] were -0.425, -1.41 and -0.201, respectively. Also, the z-score in [8] was 0.0655 (inactive); in [12], 0.926 (inactive); in [13], -0.378 (inactive); in experiment [14] it was -1.03 (inactive); in experiment [16] it was 0.685 (inactive).
Consider `C=CCOC(=O)[C@H]1[C@@H]2C(=O)O[C@@H](c3ccccc3)[C@@H](c3ccccc3)N2[C@@H](c2ccc(OCCOC(=O)[C@H]3C[C@H]4C(=O)N[C@@H](CCCC[N+](C)(C)C)C(=O)N4[C@H]3c3ccc(O)cc3)cc2)[C@]12C(=O)Nc1ccc(I)cc12`, for which the composite z-score in [1] was -0.301; in experiment [2], 1.33; in experiment [3], -0.0904; in [4], -0.333; in [5], -0.295; in experiment [6], 2.05. Also, the composite z-score in [7] was 0.595; in [9], -0.333; in experiment [10], 0.6; in experiment [11], 1.36; in [15], 1.14; in experiment [17], 0.331. Further, the composite z-score in [18] is 0.733; in experiment [19], 0.209; in experiment [20], 0.0304. Further, the z-score in experiment [8] is 2.93 (inactive); in [12], 0.318 (inactive); in experiment [13], -0.503 (inactive); in experiment [14], 0.467 (inactive); in experiment [16] it was -0.173 (inactive).
`C=C(COC)/C(=C/C[C@@H](OC(C)=O)c1ccc(OCCO)cc1)c1cnc2ccccc2c1`: the composite z-score is -0.123 in experiment [1]; 0.093 in experiment [2]; 0.0059 in experiment [3]; 0.647 in [4]; 0.912 in [5]; 0.521 in experiment [6]. In addition, the composite z-score in [7] is 0.957; in experiment [9], 0.253; in experiment [10], 0.0413; in experiment [11] it was 1.19; in [15], 0.014; in experiment [17] it was -0.0998. The composite z-score in experiment [18] was 1.89; in [19] it was 1.08; in experiment [20], -0.067. Moreover, the z-score is -0.265 (inactive) in experiment [8]; -0.938 (inactive) in experiment [12]; -1.5 (inactive) in [13]; -1.05 (inactive) in experiment [14]; 2.33 (inactive) in [16].
For the compound `COc1ccc(CCNC(=O)[C@@]2(Sc3ccc(C)cc3)CC(=O)N(C(C)C)[C@@H]2c2ccc(CO)cc2I)cc1`, the composite z-score in [1] is -0.0354; in experiment [2], -0.566; in experiment [3] it was 0.0376; in experiment [4] it was -0.341; in experiment [5], -0.83; in experiment [6], -0.387. The composite z-score was 0.31 in experiment [7]; 0.238 in experiment [9]; -0.511 in experiment [10]; 0.163 in experiment [11]; 0.468 in [15]; -0.183 in [17]. In addition, the values for the composite z-score in [18], in experiment [19] and in [20] were -0.778, -0.343 and -0.189, respectively. The z-score was -0.132 (inactive) in experiment [8]; -0.971 (inactive) in experiment [12]; -0.693 (inactive) in [13]; 0.706 (inactive) in experiment [14]; -0.236 (inactive) in experiment [16].
Regarding `CN1C(=O)C2C=CC(C(O)c3ccccc3)N(N(c3ccccc3)c3ccccc3)C2C1=O` (stereo not given), the composite z-score is -0.034 in experiment [1]; 0.287 in experiment [2]; 0.0561 in experiment [3]; 0.332 in experiment [4]; 0.924 in experiment [5]; 0.647 in experiment [6]. Moreover, the composite z-score was 0.553 in experiment [7]; 0.474 in [9]; 0.245 in experiment [10]; -0.124 in [11]; 0.317 in [15]; 0.603 in experiment [17]. In addition, the composite z-score in experiment [18] is 0.141; in experiment [19], 0.422; in experiment [20] it was -0.0668. Also, the z-score is 0.815 (inactive) in [8]; 0.0175 (inactive) in experiment [12]; 0.808 (inactive) in experiment [13]; 0.495 (inactive) in experiment [14]; -0.642 (inactive) in experiment [16].
